# “And” between values parts separate entries of the source, which are not always exact repeats. Equal entries are not always repeated. Records with an inconclusive call do not appear. A call without a number means that no potency is given here. The source made the active and inactive calls. Unless noted, calls come from the whole dose curve; as a rule, active = well fitted curve in the direction sought with a large enough effect; inconclusive = small, poorly fitted or top-dose-only effect, or another doubt; inactive = no such curve, though single readings can be large; an effect the other way counts as inactive or inconclusive.
# How the values were obtained:
# [1] = Cell Viability - HepG2 (AID 433; calls by dose curve;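 note: potency is the fitted concentration of half-maximal effect; cells exposed to compound for 40 hours; potency for ATP loss meaning cytotoxicity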); conditions: qHTS
# Outline: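 Cytotoxicity read as ATP loss (CellTiter-Glo luminescence) after 40 hr compound exposure of HepG2, 1500 cells/well, 37 °C. AC50 by Hill equation; 0% set by DMSO, 100% inhibition by 100 uM tamoxifen.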
# [2] = Cell Viability - Renal Proximal Tubule (AID 545); conditions: renal proximal tubule cells viability; series mostly up to 91.7 µM;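 note: cells exposed to compound for 40 hours; nearly all actives have a fitted effect of over 40% in size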
# Outline: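 Viability taken as intracellular ATP (CellTiter-Glo luminescence) after 40 hr, 37 °C compound treatment of primary proximal tubule cells from rat kidney, 1000 cells/well; Hill-equation fits of qHTS concentration-response data gave AC50.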
# [3] = Cellular Toxicity (caspase-3) HUV-EC-C (AID 656); conditions: HUV-EC-C cells, caspase-3 activation (apoptosis), vehicle = 0, 100 µM tamoxifen = 100%; series mostly up to 92.2 µM
# Outline: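 Luminescent Caspase-Glo 3/7 readout after 16 h, 37 °C compound exposure of HUV-EC-C endothelial cells, 1000 per well, complete medium. AC50 derived by Hill fitting, with DMSO as baseline and 100 uM tamoxifen as full activation.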
# [4] = Cellular Toxicity (caspase-3) SHSY5Y (AID 657); conditions: SH-SY5Y caspase-3 activation, DMSO zero, 10 µM staurosporine = 100%; series mostly up to 91.7 µM
# Outline: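 Luminescent Caspase-Glo 3/7 read-out, 1 hr room temperature, follows 16 hours of compound treatment of SH-SY5Y cells at 37 °C. Normalization: DMSO basal, 10 uM staurosporine as 100%; AC50 values from Hill-equation concentration-response fits.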
# [5] = Cellular Toxicity (caspase-3) MRC-5 (AID 659); conditions: MRC-5 cells, luminescence, normalized: DMSO 0%, 10 µM staurosporine 100%; series mostly up to 91.7 µM
# Outline: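 Luminescence from caspase-cleaved aminoluciferin substrate (Caspase-Glo 3/7, 1 hr RT) reports caspase 3/7 activity in MRC-5 lung fibroblasts after 16 hr compound exposure. Normalized to DMSO basal and 10 uM staurosporine as 100%; AC50 from Hill fits.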
# [6] = molecular target: Cytochrome P450 3A4 (Homo sapiens) (UniProt P08684); test: qHTS Assay for Inhibitors and Substrates of Cytochrome P450 3A4 (AID 884); conditions: recombinant CYP3A4, Luciferin-PPXE luminescence; series mostly up to 57.1 µM; note: nearly all actives have a fitted effect of over 50% in size
# Chain of Cytochrome P450 3A4 (Homo sapiens) (P08684 whole entry, looked up): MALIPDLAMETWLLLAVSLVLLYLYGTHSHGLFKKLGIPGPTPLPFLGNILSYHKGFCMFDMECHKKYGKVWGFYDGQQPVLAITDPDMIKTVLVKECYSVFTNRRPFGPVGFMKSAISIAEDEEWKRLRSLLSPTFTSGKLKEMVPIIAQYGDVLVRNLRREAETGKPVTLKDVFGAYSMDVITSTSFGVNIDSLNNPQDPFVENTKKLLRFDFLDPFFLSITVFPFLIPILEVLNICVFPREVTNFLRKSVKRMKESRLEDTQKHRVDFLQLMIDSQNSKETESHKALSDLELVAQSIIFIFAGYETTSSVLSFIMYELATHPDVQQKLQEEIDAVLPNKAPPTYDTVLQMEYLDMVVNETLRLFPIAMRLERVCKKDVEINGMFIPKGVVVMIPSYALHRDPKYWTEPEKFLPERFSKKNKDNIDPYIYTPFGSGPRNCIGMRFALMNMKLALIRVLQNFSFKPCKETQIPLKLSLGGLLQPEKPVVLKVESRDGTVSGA
# Outline: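 20 nM human CYP3A4 with 25 uM Luciferin-PPXE (at KM) in 200 mM KPO4, preincubated 10 min with compound; NADPH regeneration started a 60 min RT reaction. Luciferin detected by luminescence, normalized to 57 uM ketoconazole as full inhibition.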
# [7] = MultiTox-Fluor Cytotoxicity Assay - LYMP1-002 - Live Cells (AID 955); conditions: LYMP1-002 lymphoblastoid live-cell protease fluorescence viability; series mostly up to 46.1 µM
# Outline: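 Human lymphoblastoid LYMP1-002 cells, 2500/well, treated 16 h at 37 C in complete medium. Live-cell protease activity via GF-AFC fluorescence (Ex/Em 405/510) after 60 min reagent incubation; AC50 from Hill fits.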
# [8] = Cell Viability - LYMP1-003 - Assay at 24 hr (AID 963); conditions: LYMP1-003 lymphoblastoid cell viability; series mostly up to 92.2 µM
# Outline: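 Human lymphoblastoid LYMP1-003 cells, 2500/well, treated 24 h at 37 C in complete medium. Viability read as intracellular ATP by CellTiter-Glo luminescence after 30 min at room temperature; AC50 from Hill-equation fits of qHTS concentration-response.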
# [9] = Cell Viability - LYMP2-004 (AID 966); conditions: LYMP2-004 lymphoblastoid cell viability, qHTS; series mostly up to 92.2 µM; note: nearly all actives have a fitted effect of over 65% in size
# Outline: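 Lymphoblastoid LYMP2-004 cells, 2500 per well, were preincubated for 5 hr and then treated with compound for 24 h at 37 C in complete medium. Viability was read as cellular ATP by CellTiter-Glo luminescence, and AC50 values were taken from Hill fits to concentration-response data.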
# [10] = Cell Viability - LYMP2-009 (AID 968); conditions: LYMP2-009 lymphoblastoid cell viability; series mostly up to 92.2 µM; note: nearly all actives have a fitted effect of over 55% in size
# [11] = Cell Viability - LYMP2-017 (AID 972); conditions: LYMP2-017 lymphoblastoid cell viability; series mostly up to 92.2 µM; note: nearly all actives have a fitted effect of over 55% in size
# Outline: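 LYMP2-017 human lymphoblastoid cells (2500/well) settled 5 hr at 37 C, then exposed to compound 24 hr at 37 C in complete medium. Viability taken as intracellular ATP by CellTiter-Glo luminescence after 30 min at RT; AC50 from Hill fits.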
# [12] = Cell Viability - LYMP2-025 (AID 976); conditions: LYMP2-025 lymphoblastoid cell viability; series mostly up to 92.2 µM
# Outline: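 Human lymphoblastoid LYMP2-025 cells, 2500/well, exposed 24 h at 37 C in complete medium in 1536-well qHTS. Viability as cellular ATP by CellTiter-Glo luminescence; AC50 from Hill fits of concentration-response data.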
# [13] = Cell Viability - LYMP2-012 (AID 982); conditions: LYMP2-012 lymphoblastoid cell viability qHTS; series mostly up to 92.2 µM;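 note: cellular ATP by luciferase luminescence where a drop means cytotoxicity; cells exposed to compound for one day before reading; nearly all actives have a fitted effect of over 55% in size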
# [14] = Cell Viability - LYMP2-016 (AID 984); conditions: LYMP2-016 lymphoblastoid cell viability, qHTS; series mostly up to 92.2 µM; note: nearly all actives have a fitted effect of over 55% in size
# Outline: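 Cytotoxicity was scored by luminescent ATP content (CellTiter-Glo) after 24 h compound exposure at 37 C of a human lymphoblastoid line at 2500 cells/well. Concentration-response data were fitted to the Hill equation for AC50.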
# [15] = Cell Viability - LYMP1-002 - Assay at 40 hr (AID 994); conditions: LYMP1-002 lymphoblastoid cell viability; series mostly up to 92.2 µM; note: nearly all actives have a fitted effect of over 60% in size
# Outline: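 LYMP1-002 human lymphoblastoid cells (2500/well, complete medium) were treated with compounds for 40 hr at 37 C. Intracellular ATP was measured by CellTiter-Glo luminescence, and AC50 values came from Hill-equation fits of concentration-response data; tetraoctylammonium bromide was the positive control.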
# [16] = qHTS Assay for Identification of Small Molecule Inducers of Hypoxia Response (AID 2120; active = well fitted curve in the direction sought with a large enough effect in the signal ratio, with a control signal flat, not every such curve was filed as active; the % refers to the signal ratio); conditions: hypoxia response reporter cells, beta-lactamase ratio readout; series mostly up to 104 µM
# Outline: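 HRE-bla ME-180 cells in Opti-MEM with 0.5% dialyzed FBS, pre-plated 4-5 h, then compound titration for 17 h at 37 degrees Celsius. CCF4 loaded 2.5 h at room temperature; 460/530 nm ratio gave %Activity and AC50 for induction.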
# [17] = qHTS assay for small molecule antagonists of retinoid X receptor alpha signaling (AID 588546); conditions: HEK293T RXRa-UAS-bla, beta-lactamase ratio, antagonist mode; measured here: W530 green channel, cytotoxicity proxy;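 note: cells stimulated with 9-cis-retinoic acid as agonist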
# Outline: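 Beta-lactamase reporter inhibition, read as CCF4 fluorescence ratio (ex 405, em 460/530 nm) after 2 h at RT. HEK293T UAS-bla cells, 2500/well, were stimulated with 9-cis-RA at 500 or 100 nM final alongside test compound for 18 h at 37 C.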
# [18] = qHTS assay for environmental chemicals that activate the Aryl hydrocarbon Receptor (AhR) signaling pathway (AID 651777); conditions: 1A2-DRE human hepatoma cells, luciferase, 24 h; activation: stronger effect = higher value; note: nearly all actives have a fitted effect of over 15% in size
# Outline: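 Quantitative HTS in stably transfected human liver-derived cells whose luciferase gene sits downstream of the CYP1A2 promoter and dioxin response element. After 24 hr exposure at 37 C, One-Glo luminescence was measured.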
# [19] = molecular target: Peroxisome proliferator-activated receptor alpha (Homo sapiens) (UniProt Q07869); test: qHTS assay for small molecule agonists of the peroxisome proliferator-activated receptor alpha (PPARalpha) signaling pathway (AID 651778); conditions: PathHunter PPARalpha complementation, chemiluminescence, 6 h; stronger effect = higher value
# Chain of Peroxisome proliferator-activated receptor alpha (Homo sapiens) (Q07869 whole entry, looked up): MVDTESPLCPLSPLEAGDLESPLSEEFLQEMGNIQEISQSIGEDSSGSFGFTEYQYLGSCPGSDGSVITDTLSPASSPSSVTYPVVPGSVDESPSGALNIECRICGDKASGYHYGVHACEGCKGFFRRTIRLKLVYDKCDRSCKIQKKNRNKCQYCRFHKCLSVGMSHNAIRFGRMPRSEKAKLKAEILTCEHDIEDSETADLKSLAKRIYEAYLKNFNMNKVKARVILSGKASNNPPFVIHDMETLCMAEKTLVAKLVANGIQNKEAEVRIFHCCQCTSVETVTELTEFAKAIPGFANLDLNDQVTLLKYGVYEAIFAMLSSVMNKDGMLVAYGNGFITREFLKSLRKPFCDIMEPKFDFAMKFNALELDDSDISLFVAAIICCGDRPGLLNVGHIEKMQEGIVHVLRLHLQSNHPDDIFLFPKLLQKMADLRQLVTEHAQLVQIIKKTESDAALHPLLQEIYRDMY
# Outline: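 Cells plated at 2,000/well and held overnight at 37 C, 5% CO2, then compound added by pin tool for 6 hr; after PathHunter detection reagent and 60 min at room temperature, chemiluminescence from enzyme complementation was read.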
# [20] = qHTS assay for small molecule agonists of the antioxidant response element (ARE) signaling pathway measured by Nrf2-dependant transcriptional activity - cell viability counter screen (AID 720653; active = well fitted curve in the direction sought with a large enough effect in the repeat runs; an effect the other way counts as inactive or inconclusive); conditions: ARE-bla HepG2 viability, CellTiter-Glo ATP luminescence, 16 h; stronger effect = lower value
# Outline: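 ARE-bla HepG2 cells (2,000/well) rested 5 hrs at 37C/5% CO2, then exposed to compounds in DMSO for 16 hrs. Viability was read in the same wells as intracellular ATP by luminescence, 30 min at room temperature after reagent addition.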
SMILES,Potency [1],outcome [2],outcome [3],outcome [4],outcome [5],Potency [6],outcome [7],outcome [8],Potency [9],Potency [10],Potency [11],Potency [12],Potency [13],Potency [14],Potency [15],Potency [16],max response [17],activation [18],max response [19],max response [20]
C=C(C)CCl,> 92 µM (inactive),inactive,inactive,inactive,inactive,inactive,inactive,inactive,inactive,inactive,inactive,inactive,inactive,inactive,inactive,inactive,-2.4%,-0.792% (inactive),1.24% (inactive),-2.48% (inactive)
NC1CCC(CC2CCC(N)CC2)CC1 (stereo not given),> 92 µM (inactive),inactive,inactive,inactive,inactive,inactive,inactive,inactive,inactive,inactive,inactive,inactive,inactive,inactive,inactive,inactive,2.2% and -10.5%,-0.669% (inactive) and 0.679% (inactive),-7.49% (inactive) and -0.343% (inactive),-9.14% (inactive) and 3.44% (inactive)
CN(C)C(=O)Nc1cccc(C(F)(F)F)c1,> 92 µM (inactive),inactive,inactive,inactive,inactive,inactive,inactive,inactive,inactive,inactive,inactive,inactive,inactive,inactive,inactive,inactive,-7% and -2.56%,-0.624% (inactive) and 0.852% (inactive),-1.29% (inactive) and 0.409% (inactive),-4.03% (inactive) and 2.07% (inactive)
O=[N+]([O-])c1ccc(O)c([N+](=O)[O-])c1,> 92 µM (inactive),inactive,inactive,inactive,inactive,inactive,inactive,inactive,inactive,inactive,inactive,inactive,inactive,inactive,inactive,inactive,-0.361%,0.436% (inactive),-7.09% (inactive),-10% (inactive)
ClC(Cl)(Cl)C(Cl)(Cl)Cl,> 92 µM (inactive),inactive,inactive,inactive,inactive,inactive,inactive,inactive,inactive,inactive,inactive,inactive,inactive,inactive,inactive,inactive,-34.4%,0.18% (inactive),-2.99% (inactive),-0.289% (inactive)
Nc1cccc(Cl)c1,> 92 µM (inactive),inactive,inactive,inactive,inactive,inactive,inactive,inactive,inactive,inactive,inactive,inactive,inactive,inactive,inactive,inactive,0.683%,-0.221% (inactive),0.632% (inactive),2.22% (inactive)

# Source: PubChem BioAssay (NCATS)
